In PubChem BioAssay (NCI):
This is part of a sample that, as a whole, favours compounds with a hit. Of some 83,000 tested, about 20% had one in any assay.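 A percent growth of 40 corresponds to 60% growth inhibition; 0 means no net growth; -100 means all cells died. Active threshold: below 10.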 Active and inactive are the calls of the source.

tested on: SK-MEL-2 melanoma; experiment: NCI-60 one-dose screen, 48 h (100 = growth as untreated, 0 = no growth, -100 = all killed); conditions: 10 µM unless noted
Experimental: Growth inhibition of the SK-MEL-2 human tumor cell line is measured as a screen for anti-cancer activity. Cells are grown in 96 well plates and exposed to the test compound for 48 hours. Compounds are tested at a single concentration, which is 10^-5 M for most compounds. The reported endpoint is percent growth (GI% or GIPRCNT), where numbers from 0 - 100% represent growth inhibition, and numbers from -100% - 0 represent cell death. For example, a value of 40 represents 60% growth inhibition. A value of 0 means no net growth occurred over the course of the experiment. A value of -40 indicates 40% of cells at the beginning of the experiment died by the end of the experiment. A value of -100 means all cells are dead at the end of the experiment.
NCI-60 Human Tumor Cell Lines Screen was performed using the standard one-dose NCI protocol, which is described in more detail at https://dtp.cancer.gov/discovery_development/nci-60/default.htm.
Compounds with GIPRCNT values below 10 were considered active. Activity score was based on GIPRCNT using the following formula: […]
Score is 0 for GIPRCNT values of 100 or above, 50 for GIPRCNT values of 0, and 100 for GIPRCNT values of -100.

Compound	growth
CCOC(=O)[C@@H](C)C[C@H](Cc1ccccc1)NC(=O)c1csc([C@@H](C[C@H](C(C)C)N(C)C(=O)[C@@H](NC(=O)[C@H]2C[C@H](O)CCN2C)C(C)C)OC(C)=O)n1	16.8% (inactive)
COc1ccc(/C=C\c2cc(OC)c(OC)c(OC)c2)cc1NC(=O)/C=C/c1ccc(OC)c(OC)c1	66.9% (inactive)
COC(=O)C1CCC(NC(=O)c2csc([C@@H](C[C@H](C(C)C)N(C)C(=O)[C@@H](NC(=O)[C@H]3CCCCN3C)C(C)C)OC(C)=O)n2)CC1 (stereo not given in full)	28.6% (inactive)
CCOC(=S)S[C@H]1C[C@@H]2[C@H](CC[C@]3(C)C(=O)CC[C@@H]23)[C@@]2(C)CCC(=O)C=C12	116% (inactive)
C[C@@H]1O[C@@H](O[C@H]2C[C@@H](O)[C@]3(CO)C4C(CC[C@]3(O)C2)[C@@]2(O)CC[C@H](C3=CC(=O)OC3)[C@@]2(C)C[C@H]4O)[C@H](O)[C@H](O)[C@H]1O (stereo not given in full)	-59.9% (active)
O=C(CC1(O)C(=O)Nc2ccc(Br)cc21)c1ccc(C(=O)NCC2CCC3(CC2)OOC2(CCCCC2)OO3)cc1 (stereo not given)	23.3% (inactive)
Nc1nc([Se])c2ncn(C3OC(CO)C(O)C3O)c2n1 (stereo not given)	104% (inactive)
COc1cc2c(cc1OCCCCCn1c(-c3ccco3)nc3ccccc31)N=C[C@@H]1CCCN1C2=O	-43.9% (active)
Cc1c(NS(=O)(=O)c2ccccc2)ccc([N+](=O)[O-])c1Cl	65.1% (inactive)
CC1CCCC(C[N+](C)(C)C)C1=O (stereo not given)	117% (inactive)
Cc1ccc(S(=O)(=O)F)cc1C(=O)O	105% (inactive)
C[C@]12CCc3nc(Nc4ccccc4F)sc3C1=CC[C@@H]1[C@@H]2CC[C@]2(C)C(=O)CC[C@@H]12	92.8% (inactive)
CC[S][Hg][Cl]	105% (inactive)
CC(=O)Oc1ccccc1C(=O)NCCC[Se]C#N	44.3% (inactive)
OCCCCCNC1CCCCC1	80.7% (inactive)
O=C1CC2(CC3(Cl)C(Cl)=C(Cl)C2(Cl)C3(Cl)Cl)C(=O)O1 (stereo not given)	121% (inactive)
CCCCOc1ccc(C(N)Cc2ccccc2)cc1 (stereo not given)	107% (inactive)
N#CC1C(C#N)C2CCC1C1C2N1c1ccccc1 (stereo not given)	106% (inactive)
CC1(C)N=C(N)N=C(N)N1c1ccc(OCCCNC(=O)Nc2ccc(S(=O)(=O)F)cc2)c(Cl)c1	53.3% (inactive)
COc1ccc(Nc2ccnc3cc(Cl)ccc23)cc1CN(CCCl)CCCl	-46.7% (active)

Compound	growth
CNC(=O)Oc1cccc(C(F)(F)F)c1	106% (inactive)
COc1ccc2c(c1)c(C1(O)CC(CSC#N)OC1=O)cn2C(=O)c1ccc(Cl)cc1 (stereo not given)	80% (inactive)
C/C=C(\C)C(=O)O[C@@H]1C(O)[C@H]2OC(COC(=O)CCC(=O)CCCCCC[C@H](CCCCC)O[C@@H]3OC(C)[C@H](OC(C)=O)C(O)[C@H]3O2)[C@H]1OC(=O)/C=C/c1ccccc1 (stereo not given in full)	-1.53% (active)
CC(=O)/C=C/c1ccc2c(c1)OCO2	107% (inactive)
COC(C(=O)[C@@H](O)[C@@H](C)O)[C@@H]1Cc2cc3cc(O[C@H]4C[C@@H](O[C@H]5C[C@@H](O)[C@H](O)C(C)O5)[C@H](O)C(C)O4)c(C)c(O)c3c(O)c2C(=O)[C@H]1O[C@H]1C[C@@H](O[C@H]2C[C@@H](O[C@H]3C[C@@H](O)[C@@H](O)C(C)O3)[C@@H](O)C(C)O2)[C@H](O)C(C)O1 (stereo not given in full)	-61.3% (active)
O=C1OCCC1Br (stereo not given)	96.5% (inactive)
Cc1cc(C)cc(Nc2nc3c(s2)CC[C@@]2(C)C3=CC[C@@H]3[C@@H]2CC[C@]2(C)C(=O)CC[C@@H]32)c1	54.9% (inactive)
Cn1cc(-c2csc(-c3cn(CCCCN4CCCCC4)c4ccc(F)cc34)n2)c2cccnc21	97.4% (inactive)
CN(CCCCN(C)CCOS(C)(=O)=O)CCOS(C)(=O)=O	102% (inactive)
O=C1CCC2(O)[C@@H]3Cc4ccc(O)c5c4[C@]2(CCN3Cc2ccoc2)C1O5 (stereo not given in full)	106% (inactive)
COc1cc(/C=C/[N+](=O)[O-])cc(OC)c1	59.6% (inactive)
CCCC(C)C1(CC)C(=O)NC(=O)N(C)C1=O (stereo not given)	85.4% (inactive)
CC(C)=CCC[C@H](C(=O)O)[C@@H]1CC[C@]2(C)C3=C(CC[C@@]12C)[C@@]1(C)CC[C@H](O)C(C)(C)[C@@H]1CC3	91% (inactive)
Oc1ccc2c3c1OC1[C@@H](O)CC[C@@]4(O)[C@@H](C2)N(CC2CCC2)CC[C@]314 (stereo not given in full)	118% (inactive)
CNC12C3C4C1C1C2C3C41C(=O)N[C@H](C(=O)N(C)[C@H](C[C@@H](OC(C)=O)c1nc(C(=O)N[C@@H](Cc2ccccc2)C[C@H](C)C(=O)OC)cs1)C(C)C)C1CC1 (stereo not given in full)	25.4% (inactive)
CN1C(=O)C(=Cc2cn(CCCCCCn3c4ccccc4c(=O)c4ccccc43)c3ccccc23)C(=O)N(C)C1=O	92.8% (inactive)
CC[C@H](NC(=O)[C@H]1CCCCN1C)C(=O)N(C)[C@H](C[C@@H](OC(C)=O)c1nc(C(=O)N[C@@H](Cc2ccccc2)C[C@H](C)C(=O)O)cs1)C(C)C	36.8% (inactive)
[Au+].[N-]=C=O.c1ccc(CN2[CH-]N(Cc3ccccc3)C(c3ccccc3)=C2c2ccccc2)cc1	84.5% (inactive)
COC(=O)[C@@H](NC(=O)c1cn(CCC2CCCCC2)c2ccccc12)C(C)(C)C	78.1% (inactive)
COC(=O)[C@@H](C)C[C@H](Cc1ccccc1)NC(=O)c1csc([C@@H](C[C@H](C(C)C)N(C)C(=O)C2(NC(=O)[C@H]3CCCCN3C)CC2)OC(C)=O)n1	34.1% (inactive)
